Bioassay records from PubChem BioAssay.
The list is not random: actives were taken first. Their share in the collection is about 1.2%.
RGS8-Gao reg – human RGS8-Galphao interaction regulation; AID 1423; multiplexed bead flow cytometry, RGS8-Galphao binding; actives lie on both sides; 0.34% of 220,000 active; response (percent of control binding), % at 10 µM; in the data active = response below about 60% or above about 140%; inactive = in between;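 also: Galphao activated as the GDP aluminium fluoride complex binding bead-coupled RGS8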
RGS4-Gao reg – modulates binding of RGS4 to human Galphao. P09471. Multiplexed bead flow cytometry; actives lie on both sides. binding response (% of control), % at 10 µM. 0.33% of 220,000 active; in the data active = binding response below about 49% or above about 150%; inactive = in between;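 also: fluorescent Galphao activated with aluminum fluoride binding bead-coupled RGS4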
Avidin bead fluor – avidin bead compound fluorescence profile. fluorescence (KMESF) at 10 µM. Avidin beads, compound fluorescence 488/530 nm, flow cytometry; hits give high values. 0.38% of 220,000 active; in the data active = fluorescence above about 47
RGS7-Gao – human RGS7-Galphao interaction regulation. binding response (% of control), % at 10 µM. AID 1439. 0.35% of 220,000 active. Multiplexed bead flow cytometry, RGS7-Galphao binding; actives lie on both sides; in the data active = binding response below about 49% or above about 150%; inconclusive = no clear call, values can overlap the other calls; inactive = in between;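 also: fluorescent Galphao held in activated GDP-AlF4 state binding bead-coupled RGS7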
GSH fluor – GSH bead compound fluorescence profile; GSH beads flow cytometry, compound fluorescence 488/530 nm; hits give high values; AID 1776; fluorescence (KMESF) at 10 µM; 0.25% of 190,000 active; in the data active = fluorescence above about 89;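 also: glutathione beads carrying GST-tagged Bcl family fusion proteins plus one bare bead set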
RGS16-Gao HTS – modulates binding between human RGS16 and Galphao | O15492+P09471 | bead-based flow cytometry RGS16-Galphao binding, fluorescence; actives lie on both sides | binding response (% of control), % at 10 µM | 0.38% of 220,000 active;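 also: Galphao activated by GDP with aluminum fluoride before binding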
Target sequence (O15492 whole entry, looked up): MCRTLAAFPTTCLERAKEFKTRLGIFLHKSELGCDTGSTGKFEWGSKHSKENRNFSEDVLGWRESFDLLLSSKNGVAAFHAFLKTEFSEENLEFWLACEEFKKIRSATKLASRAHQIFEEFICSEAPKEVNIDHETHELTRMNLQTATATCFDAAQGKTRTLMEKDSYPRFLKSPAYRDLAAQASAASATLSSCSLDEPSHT
Target sequence (P09471 whole entry, looked up): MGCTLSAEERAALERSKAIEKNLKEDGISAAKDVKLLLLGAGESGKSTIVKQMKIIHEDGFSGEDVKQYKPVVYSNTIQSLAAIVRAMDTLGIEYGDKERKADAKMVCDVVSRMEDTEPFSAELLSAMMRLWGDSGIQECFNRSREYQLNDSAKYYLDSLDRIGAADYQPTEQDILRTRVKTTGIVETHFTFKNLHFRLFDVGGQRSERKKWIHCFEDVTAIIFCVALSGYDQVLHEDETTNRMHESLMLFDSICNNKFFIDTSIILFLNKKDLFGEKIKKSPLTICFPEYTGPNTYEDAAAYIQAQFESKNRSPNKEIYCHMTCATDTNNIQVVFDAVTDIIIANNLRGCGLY
RGS4-Gao HTS – RGS4-Galphao interaction regulator (human); RGS4–Galpha-o binding response, % at 10 µM; shares compounds with RGS16-Gao HTS; 99% of 1,600 active; multiplexed bead flow cytometry, RGS–Galpha-o binding;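 also: fluorescently labeled Galpha-o bound to GDP with aluminium fluoride binding biotinylated RGS beads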
Avidin counter – counter-screen: compounds disrupting biotin binding to avidin beads; 1,700 tested, under 10 active; AID 1783; streptavidin beads, fluorescein-biotin binding, flow cytometry; shares compounds with RGS16-Gao HTS; inhibition, % at 10 µM;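 active = inhibition above 50%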;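 also: median green fluorescence of gated singlet beads compared with DMSO control wells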
RGS8-Gao single – confirmation of regulators of human RGS8-Galphao interaction; binding response (% of control), % at 10 µM; bead-based flow cytometry RGS8-Galphao binding, fluorescence; actives lie on both sides; 3% of 1,700 active; AID 1836; shares compounds with RGS16-Gao HTS; in the data active = binding response below about 72% or above about 130%; inactive = in between;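 also: Galphao activated as GDP AlF4 complex before binding bead RGS8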
RGS7-Gao single – confirmation of regulators of human RGS7-Galphao interaction; 7.8% of 1,700 active; shares compounds with RGS16-Gao HTS; AID 1837; bead-based flow cytometry RGS7-Galphao binding; actives lie on both sides; response (percent of control binding), % at 10 µM; in the data active = response below about 75% or above about 130%; inactive = in between;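 also: fluorescent Galphao activated with GDP and aluminum fluoride binding bead-coupled RGS7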
RGS16-Gao conf – RGS16-Galphao interaction regulation, single point confirmation; AID 1838; 4% of 1,700 active; response (% of control binding), % at 10 µM; shares compounds with RGS16-Gao HTS; bead-based flow cytometry, RGS16-Galphao binding; actives lie on both sides; in the data active = response below about 74% or above about 130%; inactive = in between;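 also: Galphao activated as the GDP aluminium fluoride complex binding bead-coupled RGS16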
RGS4-Gao confirm – confirmation of regulators of human RGS4-Galphao interaction; shares compounds with RGS16-Gao HTS; RGS4-Galphao binding, multiplexed bead flow cytometry; actives lie on both sides; binding response (% of control), % at 10 µM; 4% of 1,700 active; AID 1840; in the data active = binding response below about 74% or above about 130%; inactive = in between
RGS19-Gao conf – RGS19-Galphao interaction regulation, single point confirmation | 5% of 1,700 active | bead-based flow cytometry RGS19-Galphao binding; actives lie on both sides | response (percent of control binding), % at 10 µM | shares compounds with RGS16-Gao HTS; in the data active = response below about 50% or above about 160%; inactive = in between
Each line names hits and unclear results; the compound was inactive in the other large screens (follow-up assays come after a bar, where shown); [ ] = dose if it differs, or a comment. Unless noted, no rule for the calls is given here.

CCOC(=O)c1c(NC(=O)CN2CCCc3ccccc32)sc(C)c1CC	none
COc1ccc(NS(=O)(=O)c2ccc(O)c(NC(=O)c3cc4c(C)nn(-c5ccc(F)cc5)c4s3)c2)cc1	none
O=[N+]([O-])c1ccc(Sc2cccc[n+]2[O-])c2nonc12	RGS8-Gao reg 36, RGS7-Gao inconclusive, RGS16-Gao HTS 3.0 (no result: GSH fluor) | RGS4-Gao HTS 84 | Avidin counter inactive | RGS8-Gao single 52 | RGS7-Gao single inactive | RGS16-Gao conf 26 | RGS4-Gao confirm inactive | RGS19-Gao conf 21
CC(C)NC(=O)c1cc(-n2cnnc2)ccc1Cl	none
CC(=O)N(C1=C(Cl)C(=O)c2ccccc2C1=O)C1CCCCC1	RGS8-Gao reg 54, RGS7-Gao inconclusive, RGS16-Gao HTS 3.0 (no result: GSH fluor) | RGS4-Gao HTS 87
O=C(Cn1c2ccccc2c(=O)c2ccccc21)N/N=C/c1cc([N+](=O)[O-])ccc1N1CCCCCC1	none (no result: RGS8-Gao reg, RGS4-Gao reg, Avidin bead fluor, RGS7-Gao, RGS16-Gao HTS) | Avidin counter inactive | RGS8-Gao single inactive | RGS7-Gao single 134.7[activator] | RGS16-Gao conf 139.5[activator] | RGS4-Gao confirm 129.1[activator] | RGS19-Gao conf 384.1[activator]
COc1ccc2nc(NC(=O)c3sc4nc(C)cc(C)c4c3N)sc2c1	RGS7-Gao inconclusive (no result: GSH fluor)
COc1cccc(Cn2c(C3CC3)nc3ccc(NC(=O)c4ccco4)cc3c2=O)c1	Avidin bead fluor 603, RGS7-Gao 578.5[activator] | RGS4-Gao HTS 77.3 | Avidin counter inactive | RGS8-Gao single inactive | RGS7-Gao single inactive | RGS16-Gao conf inactive | RGS4-Gao confirm inactive | RGS19-Gao conf inactive
